Assay outcomes as filed in PubChem BioAssay.
Cav32 inh – Cav3.2 calcium influx blockers – cell-based, Fluo-4 calcium fluorescence, FDSS, MLSMR library, primary screen | Voltage-dependent T-type calcium channel subunit alpha-1H (Homo sapiens), O95180 | Cav3.2-expressing cells; active compounds read low | B-score at 10 µM | 100,000 tested, 4% active;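 active = single-dose well whose peak fluorescence ratio is a statistical outlier from its plate by either plate-standardised score or position-corrected B-score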
CYP2C19 inh – blockers of cytochrome P450 2C19 activity – biochemical, luminescence, ADME assay, primary screen | P33261 | CYP2C19 Supersomes, luciferin-H EGE luminescence, 30 min | inhibition, % at 5 µM | 96,000 tested, 21% active | AID 778, 2007;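 active = CYP2C19 inhibition above a set limit at 5 µM in the primary screen, cut at about 50% in these data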;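 also: plate controls were negative control wells for no effect and 2.5 mM tranylcypromine positive control for full effect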
Target sequence (P33261 whole entry, looked up): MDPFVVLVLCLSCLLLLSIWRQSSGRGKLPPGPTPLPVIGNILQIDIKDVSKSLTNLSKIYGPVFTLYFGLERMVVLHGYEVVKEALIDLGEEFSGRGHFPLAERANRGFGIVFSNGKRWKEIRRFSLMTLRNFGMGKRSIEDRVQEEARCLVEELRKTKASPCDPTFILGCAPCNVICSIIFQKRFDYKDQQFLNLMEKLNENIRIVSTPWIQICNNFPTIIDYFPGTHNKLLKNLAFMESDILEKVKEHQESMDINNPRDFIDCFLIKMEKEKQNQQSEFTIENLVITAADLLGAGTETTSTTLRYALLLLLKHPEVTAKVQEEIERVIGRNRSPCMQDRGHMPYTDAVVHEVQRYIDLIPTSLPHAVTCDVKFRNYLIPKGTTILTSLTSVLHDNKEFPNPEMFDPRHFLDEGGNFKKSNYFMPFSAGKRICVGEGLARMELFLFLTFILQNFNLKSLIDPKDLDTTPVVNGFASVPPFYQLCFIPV
CYP2C9 inhib – blockers of cytochrome P450 2C9 activity – biochemical, luminescence, ADME assay, primary screen. 96,000 tested, 20% active. CYP2C9 Supersomes, luciferin-H conversion. P11712. inhibition, % at 5 µM. AID 777, 2007;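 active = blocking of liver enzyme CYP2C9 beyond about 50% at 5 µM, limit read from the data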
CYP2C19 act – human CYP2C19 activators, primary screen, biochemical, luminescence; Cytochrome P450 2C19 (Homo sapiens), P33261; recombinant CYP2C19, luciferin-H EGE luminescence; active compounds read high; 0 = fully inhibited enzyme, 1 = untreated enzyme; activation factor at 5 µM; 96,000 tested, under 10 active;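 active = activation factor of at least 2 at 5 µM in the primary screen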;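 also: 0 = wells with 2.5 mM tranylcypromine and 1 = vehicle-only wells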
CYP2C9 act – human CYP2C9 activators, primary screen, biochemical, luminescence; Cytochrome P450 2C9 (Homo sapiens), P11712; activation factor at 5 µM; 96,000 tested, 1.4% active; recombinant CYP2C9, luciferin-H conversion; active compounds read high; factor 1 = untreated enzyme, 0 = blocked;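 active = activation factor of 2 or more for CYP2C9 at a 5 µM dose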;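 also: 0 = sulfaphenazole-blocked wells and 1 = vehicle-only wells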
Active calls of the source: *; . = no result given. Shown are actives, neighbours in structure and some others; about 27% of the full set was active somewhere.

SMILES	Cav32 inh	CYP2C19 inh	CYP2C9 inhib	CYP2C19 act	CYP2C9 act
Cc1ccc(N2C(=O)c3cccc4c(N5CCN(C)CC5)ccc(c34)C2=O)c2cccnc12	-4.3*	30	14	0.7	0.9
CC(=O)c1cc(C#N)c(SCC(=O)OC(C)(C)C)nc1C	.	36	18	0.6	0.8
CN(Cc1ccccc1)S(=O)(=O)c1ccc2c(c1)OCCO2	-0.81	87*	-82	0.1	1.8
CCOC(=O)N1CCN(C(=O)CSc2ccccc2)CC1	1	44	11	0.6	0.9
Clc1ccccc1OCc1nn2c(-c3ccncc3)nnc2s1	0.32	100*	80*	0	0.2
Cc1ccc(-c2nn(-c3ccccc3)cc2C2SCC(=O)N2Cc2ccccc2)o1 (stereo not given)	-2.4	8	45	0.9	0.5
N#C/C(=C\c1ccc(Sc2nc3ccccc3[nH]2)o1)c1ccccc1	-3	86*	95*	0.1	0
Cc1ccccc1Oc1ccc(Oc2ccccc2C)nn1	-0.72	26	-61	0.7	1.6
CSc1ccc(S(=O)(=O)NCCSc2ccccn2)cc1	-0.8	.	.	.	.
CCOC(=O)C(=CNc1cc(C)nn1C(C)(C)C)C(=O)OCC	.	21	49	0.8	0.5
COc1ccccc1C1(O)CC2CCC(C1)N2S(=O)(=O)c1ccc(C(C)=O)cc1 (stereo not given)	1.8	30	-19	0.7	1.2
COC/C=C/C1=CC2=CC(=O)C(C)(O)C(=O)C2=CO1 (stereo not given)	0.61	.	.	.	.
CN(C(=O)c1ccncc1)c1nnc(-c2cccnc2)s1	0.34	93*	100*	0.1	0
Cc1ccc(-c2nc3ccccc3c(=O)n2CCCN2CCOCC2)cc1	0.48	-11	-3	1.1	1
C[C@@H]1CC=C[C@H]2[C@H]1C(=O)N(Cc1ccccc1)[C@H]2c1ccc(/C=C/c2ccccc2)cc1F	-1.3	.	.	.	.
Cn1c(NCCN2CCCCC2)cc(=O)n(C)c1=O	.	-14	-6	1.1	1.1
CCOC(=O)N1CCN(C(=O)CCn2nc(-c3ccccc3)ccc2=O)CC1	.	-15	-12	1.1	1.1
O=C(c1noc2c1CCCCC2)N1CCOCC1	1.7	17	58*	0.8	0.4
CCN=C(NCC)SC1CC(=O)N(c2ccc(OC)cc2)C1=O (stereo not given)	0.72	70*	-2	0.3	1
CC(=O)N1c2ccccc2C(=O)OC1c1cccnc1 (stereo not given)	-0.67	12	10	0.9	0.9
C=CCOc1c(Cl)cc(CNc2ccc(C)c(Cl)c2)cc1OC	-3.8	38	57*	0.6	0.4
O=C(O)CCCC(=O)N1CCc2cc(S(=O)(=O)N3CCc4ccccc43)ccc21	1.2	-20	8	1.2	0.9
C=COCCNC(=O)C1CC(=O)N(c2ccc(C)cc2)C1 (stereo not given)	-0.026	6	-24	0.9	1.2
CCOc1cc(CNc2ccc(Br)cc2)cc(Br)c1OCC(=O)NC(C)(C)C	-0.79	21	89*	0.8	0.1
CCOC(=O)Cc1csc(NC(=O)c2csc3c2CCCC3)n1	-2.1	65*	75*	0.4	0.3
SMILES	Cav32 inh	CYP2C19 inh	CYP2C9 inhib	CYP2C19 act	CYP2C9 act
C#CCOC(=O)CCCNc1ccc([N+](=O)[O-])cc1[N+](=O)[O-]	-1.3	62*	58*	0.4	0.4
COc1cccc(N(C(=O)c2ccco2)c2nc(-c3sc(NC(=O)c4ccco4)nc3C)cs2)c1	0.64	41	55*	0.6	0.5
O=C(CN1CCN(C(=O)c2cccc(F)c2)CC1)NC1CCCCC1	0.24	1	-12	1	1.1
N#Cc1cn(CC(=O)NCCc2c[nH]c3ccccc23)c2ccccc12	-3	50*	66*	0.5	0.3
CC(C)(C)C(=O)CSc1nccc(=O)[nH]1	-0.0038	-4	0	1	1
CCOc1nc(CC)nc(NC(=O)NS(=O)(=O)c2ccccc2Cl)n1	0.41	6	7	0.9	0.9
O=C(NCc1ccc(F)cc1)C1CCC(=O)N1C1CCCCC1 (stereo not given)	0.0018	18	27	0.8	0.7
O=C(Cn1c(CN2CCCCC2)nc2ccccc2c1=O)NC1CCCCC1	0.23	.	.	.	.
CCCn1c(N)c(C(=O)CSc2nnc(Cc3ccccc3)o2)c(=O)n(C)c1=O	-7.8*	.	.	.	.
c1csc(C(c2nnnn2C2CCCC2)N2CCOCC2)c1 (stereo not given)	-0.076	-8	-13	1.1	1.1
CCOc1ccc(-c2cc(C(=O)Nc3ccc4c(c3)OCCO4)c3ccccc3n2)cc1	-1.2	49	78*	0.5	0.2
O=C(NCC1CC1)[C@]1(C(F)(F)F)C[C@H](CCC2CCCCC2)CCCO1	-0.56	.	.	.	.
COc1cccc(NC(=O)CC2COc3ccccc3O2)c1 (stereo not given)	-2.4	49	24	0.5	0.8
O=C(CC1CCCCC1)N1CCCC(c2nc(-c3ccc(S(=O)(=O)N4CCCC4)cc3)no2)C1 (stereo not given)	-2.8	30	60*	0.7	0.4
O=S(=O)(NCCOCC(F)(F)F)c1ccc2oc3ccccc3c2c1	-4.3*	.	.	.	.
COC(=O)c1ccccc1OCC(=O)N1CCN(c2ccc(F)cc2)CC1	0.46	48	2	0.5	1
CC(C)(C)c1ccc(S(=O)(=O)N2CCC(c3nc4ccc(Cl)cc4[nH]3)CC2)cc1	-4.6*	.	.	.	.
CCOc1ccccc1NC(=O)c1ccccc1N(C)S(C)(=O)=O	1	28	-11	0.7	1.1
CCn1c(COc2ccc(=O)n(-c3ccccc3)n2)nnc1SCc1ccccc1C	0.9	15	61*	0.8	0.4
COc1ccc(C(=O)NCCSCc2ccco2)cc1OC	1.3	37	-6	0.6	1.1
CCC(C)[C@H](N)c1nnc(SCC(=O)c2ccc(Cl)cc2)o1 (stereo not given in full)	-2.1	100*	71*	0	0.3
C=C1CSc2nc3ccccc3c(=O)n21	1	-3	-7	1	1.1
COC(=O)C(C(=O)Nc1ccccc1C)C1CCCC1 (stereo not given)	-0.22	64*	9	0.4	0.9
COc1ccc(-c2cn3ccc4ccccc4c3n2)cc1	0.12	.	.	.	.
Cc1ccc(C2C3=C(CC(C)(C)CC3=O)Nc3[nH]c(=S)[nH]c(=O)c32)cc1 (stereo not given)	0.037	40	70*	0.6	0.3
CSc1nnc(-c2sccc2OCc2ccccc2)n1C	0.97	16	31	0.8	0.7
